Whole data set: some 33,000 sequences, median “E-score (-0.5 to 0.5)” near -0.0034, cut for the highest 2% near 0.25. The full list was thinned out, with the highest values kept by preference.

The experiment deals with T1, Yap3 (UniProt P38749).
T1 sequence: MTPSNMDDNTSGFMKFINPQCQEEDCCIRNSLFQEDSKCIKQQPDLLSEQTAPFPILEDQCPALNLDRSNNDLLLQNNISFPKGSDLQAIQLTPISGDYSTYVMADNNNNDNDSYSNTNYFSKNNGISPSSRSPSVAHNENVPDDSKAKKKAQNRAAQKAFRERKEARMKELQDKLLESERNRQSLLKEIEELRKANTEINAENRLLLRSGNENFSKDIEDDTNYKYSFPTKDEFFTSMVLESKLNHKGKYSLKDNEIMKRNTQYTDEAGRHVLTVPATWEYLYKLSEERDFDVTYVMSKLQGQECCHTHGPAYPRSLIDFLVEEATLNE
The experiment is described as follows: PBM E-score (8-mer binding enrichment) (E-score (-0.5 to 0.5)); higher = stronger / more preferred TF binding. The following applies: protein concentration: 100 nM; construct: GST-full length. On the procedure:
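Universal 'all 10-mer' protein binding microarrays (Agilent AMADID 015681) probed with GST-tagged S. cerevisiae TFs (full-length or DBD) made by in vitro transcription/translation (PURExpress), about 100-200 nM. Bound TF was detected with fluorescent anti-GST. Each ungapped 8-mer (which stands for itself and its reverse complement) is scored by the PBM enrichment score (E-score), a modified Wilcoxon-Mann-Whitney statistic from -0.5 to +0.5, computed with the Universal PBM Analysis Suite. Scale: above 0.35 generally sequence-specific binding.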
As for AGAGAGCC, the “PBM E-score” value is -0.201.

Regarding ATTTTCAC, the “PBM E-score” value is 0.174.

Consider GACTAACA, for which the “PBM E-score” value was 0.142. ATTGAAAT: the “PBM E-score” value was 0.263. To GACATACA belongs 0.256; to AACATTAC, 0.149. To AGTACGAA belongs 0.245; to AAGGTATC, -0.00987. To CTATACTA belongs 0.16; to AACAAAAG, 0.164. On to TACCACAA, for which the “PBM E-score” value is 0.123. To CTTTACGA belongs -0.0493. To AAGGTCAT belongs -0.047; to GCTCACAA, 0.0362; to CCAATATA, 0.0353. To GCCAAGTA belongs -0.0708; to TAAGGCAA, 0.0224. Regarding ATAAGTCA, the “PBM E-score” value was found to be 0.262. To ACTAGTTC belongs 0.0926. To TATTCACA belongs 0.27; to GGCAATAA, 0.114; to AAGTTATG, 0.256.

Turning to CCGCTGTA, the “PBM E-score” value was 0.117. Consider ACTACGTC, for which the “PBM E-score” value was -0.0702. To CCAATTAA belongs 0.0782; to GAAGACCA, -0.105. To TAATAGTA belongs 0.142; to AAATTTAC, 0.219; to GCGACAAA, 0.0655.

On to CATAAGAG, for which the “PBM E-score” value was -0.071.

As for CTCACGAA, the “PBM E-score” value is 0.05. To GCGCCCAC belongs -0.0948; to GATTATAA, 0.244. To CACTAATA belongs 0.225.

In the case of AACGGAAT, the “PBM E-score” value turned out to be 0.262.

On to TATATTCA, for which the “PBM E-score” value stood at 0.259. For the sequence AAAGAGGC, the “PBM E-score” value is -0.0407. To AATATTCT belongs 0.133. Take ATACATAA: the “PBM E-score” value is 0.285.

ATAAGAAA: the “PBM E-score” value was found to be 0.207. Consider AGTGCGCG, for which the “PBM E-score” value is -0.0557. To CACTGAAA belongs 0.0595; to ATTGTCTG, 0.11. To GCACTTAC belongs 0.0227; to AGTAACCC, -0.00628. To CGTCGCTA belongs 0.11; to CCAGCAGA, -0.17; to ACTCACCA, -0.0571. As to GTACAGGA, the “PBM E-score” value worked out at 0.0424. For the sequence GGATAACA, the “PBM E-score” value was 0.116. To CAATGAAA belongs 0.077; to AATATAAC, 0.247. To TTTATAAA belongs 0.277. In the case of ATTACGGC, the “PBM E-score” value amounted to 0.241. To ATTTGATA belongs 0.273. Take CTTTGACC: the “PBM E-score” value came out at 0.0628. For the sequence ACAGACGC, the “PBM E-score” value was -0.168. To AAATAATT belongs 0.287; to ATTACAAT, 0.125. To CCTAGTCA belongs 0.0001. To GATTAATA belongs 0.367.

For the sequence CGCGATTC, the “PBM E-score” value was 0.198. Turning to AATAGAAA, the “PBM E-score” value is 0.138. To GAACCAAC belongs 0.00249; to GCCTTTTA, -0.0778; to GCATGACC, -0.158. TATAATGA: the “PBM E-score” value stood at 0.136.

With CGCAGGTA, the “PBM E-score” value is -0.116. To TAGCAACA belongs 0.114; to CGTAATAG, 0.314; to GAAAGAGA, 0.0574. To CCTGATTA belongs 0.18.

As to CGACAGGA, the “PBM E-score” value is 0.0296. To GCGTCCCA belongs -0.121. To CTTTGTCA belongs 0.15; to TATTACAA, 0.209; to AAAGACAA, 0.261. To GAATAATC belongs 0.217.

For the sequence ATCTAAGG, the “PBM E-score” value is 0.0735. To CTGCTGGA belongs -0.158; to ATCAATAC, 0.11. To GTATCAGA belongs -0.0367; to GCTAATAC, 0.176. To ATTTCGAG belongs 0.141; to AAATAAGC, 0.12; to GTTAAATA, 0.178.

As for ACTATTAC, the “PBM E-score” value is 0.149.

Source of the values: the supplement of paper PMC3334620.
